For assay [1], the target named is Tyrosine-protein kinase SYK (Homo sapiens) (UniProt P43405). To be noted: at 10 µM.
In assay [2] the target is T1, Mitogen-activated protein kinase kinase kinase 7 (Homo sapiens) (UniProt O43318).
T1 sequence (whole entry): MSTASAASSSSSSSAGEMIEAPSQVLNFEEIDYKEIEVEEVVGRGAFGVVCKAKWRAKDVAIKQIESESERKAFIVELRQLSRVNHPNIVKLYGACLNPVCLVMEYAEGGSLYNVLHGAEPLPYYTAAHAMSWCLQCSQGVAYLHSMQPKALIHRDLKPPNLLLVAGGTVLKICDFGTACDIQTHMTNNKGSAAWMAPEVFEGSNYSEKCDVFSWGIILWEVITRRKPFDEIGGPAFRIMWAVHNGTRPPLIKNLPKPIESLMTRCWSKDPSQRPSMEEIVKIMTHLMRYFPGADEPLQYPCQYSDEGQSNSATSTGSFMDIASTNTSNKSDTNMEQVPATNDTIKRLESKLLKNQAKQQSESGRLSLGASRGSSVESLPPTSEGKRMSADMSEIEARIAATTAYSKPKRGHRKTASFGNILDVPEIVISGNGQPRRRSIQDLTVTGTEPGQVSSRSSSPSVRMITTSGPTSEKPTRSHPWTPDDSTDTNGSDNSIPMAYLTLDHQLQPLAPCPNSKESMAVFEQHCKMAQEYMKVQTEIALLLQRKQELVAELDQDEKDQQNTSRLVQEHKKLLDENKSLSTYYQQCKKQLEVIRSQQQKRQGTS
The note with it: at 1 µM.

Assay [3] deals with T1, Mitogen-activated protein kinase kinase kinase 7 (Homo sapiens). To be noted: at 10 µM.
For assay [4], the target named is T2, Serine/threonine-protein kinase TAO1 (Homo sapiens) (UniProt Q7L7X3).
T2 sequence (whole entry): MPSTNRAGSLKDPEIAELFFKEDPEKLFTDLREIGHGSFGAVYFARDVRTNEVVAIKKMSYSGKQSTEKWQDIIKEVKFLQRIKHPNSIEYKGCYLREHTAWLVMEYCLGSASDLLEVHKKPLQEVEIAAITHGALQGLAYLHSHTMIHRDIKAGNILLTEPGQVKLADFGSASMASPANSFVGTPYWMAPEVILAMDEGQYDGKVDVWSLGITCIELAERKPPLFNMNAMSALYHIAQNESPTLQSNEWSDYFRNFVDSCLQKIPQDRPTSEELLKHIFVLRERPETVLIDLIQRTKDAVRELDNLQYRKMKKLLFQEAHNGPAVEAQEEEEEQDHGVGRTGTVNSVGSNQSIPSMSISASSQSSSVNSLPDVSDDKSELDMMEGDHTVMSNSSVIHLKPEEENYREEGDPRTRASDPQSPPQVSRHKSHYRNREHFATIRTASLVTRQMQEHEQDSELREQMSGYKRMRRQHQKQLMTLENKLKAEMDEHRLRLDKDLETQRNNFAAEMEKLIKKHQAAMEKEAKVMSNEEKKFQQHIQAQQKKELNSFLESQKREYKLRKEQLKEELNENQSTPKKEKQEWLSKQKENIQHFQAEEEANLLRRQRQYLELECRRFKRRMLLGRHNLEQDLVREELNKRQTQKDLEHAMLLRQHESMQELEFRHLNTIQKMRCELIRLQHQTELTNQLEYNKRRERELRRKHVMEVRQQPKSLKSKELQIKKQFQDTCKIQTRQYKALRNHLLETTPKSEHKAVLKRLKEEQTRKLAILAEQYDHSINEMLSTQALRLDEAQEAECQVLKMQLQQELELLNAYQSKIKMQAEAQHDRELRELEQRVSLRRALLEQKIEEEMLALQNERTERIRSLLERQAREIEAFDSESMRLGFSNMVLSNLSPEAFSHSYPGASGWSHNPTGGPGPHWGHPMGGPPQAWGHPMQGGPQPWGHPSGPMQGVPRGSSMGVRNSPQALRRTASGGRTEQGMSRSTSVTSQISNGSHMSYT
The note with it: at 1 µM.

In assay [5] the target is T2, Serine/threonine-protein kinase TAO1 (Homo sapiens). The note with it: at 10 µM.
The target in assay [6] is T3, Serine/threonine-protein kinase TAO2 (Homo sapiens) (UniProt Q9UL54).
T3 sequence (whole entry): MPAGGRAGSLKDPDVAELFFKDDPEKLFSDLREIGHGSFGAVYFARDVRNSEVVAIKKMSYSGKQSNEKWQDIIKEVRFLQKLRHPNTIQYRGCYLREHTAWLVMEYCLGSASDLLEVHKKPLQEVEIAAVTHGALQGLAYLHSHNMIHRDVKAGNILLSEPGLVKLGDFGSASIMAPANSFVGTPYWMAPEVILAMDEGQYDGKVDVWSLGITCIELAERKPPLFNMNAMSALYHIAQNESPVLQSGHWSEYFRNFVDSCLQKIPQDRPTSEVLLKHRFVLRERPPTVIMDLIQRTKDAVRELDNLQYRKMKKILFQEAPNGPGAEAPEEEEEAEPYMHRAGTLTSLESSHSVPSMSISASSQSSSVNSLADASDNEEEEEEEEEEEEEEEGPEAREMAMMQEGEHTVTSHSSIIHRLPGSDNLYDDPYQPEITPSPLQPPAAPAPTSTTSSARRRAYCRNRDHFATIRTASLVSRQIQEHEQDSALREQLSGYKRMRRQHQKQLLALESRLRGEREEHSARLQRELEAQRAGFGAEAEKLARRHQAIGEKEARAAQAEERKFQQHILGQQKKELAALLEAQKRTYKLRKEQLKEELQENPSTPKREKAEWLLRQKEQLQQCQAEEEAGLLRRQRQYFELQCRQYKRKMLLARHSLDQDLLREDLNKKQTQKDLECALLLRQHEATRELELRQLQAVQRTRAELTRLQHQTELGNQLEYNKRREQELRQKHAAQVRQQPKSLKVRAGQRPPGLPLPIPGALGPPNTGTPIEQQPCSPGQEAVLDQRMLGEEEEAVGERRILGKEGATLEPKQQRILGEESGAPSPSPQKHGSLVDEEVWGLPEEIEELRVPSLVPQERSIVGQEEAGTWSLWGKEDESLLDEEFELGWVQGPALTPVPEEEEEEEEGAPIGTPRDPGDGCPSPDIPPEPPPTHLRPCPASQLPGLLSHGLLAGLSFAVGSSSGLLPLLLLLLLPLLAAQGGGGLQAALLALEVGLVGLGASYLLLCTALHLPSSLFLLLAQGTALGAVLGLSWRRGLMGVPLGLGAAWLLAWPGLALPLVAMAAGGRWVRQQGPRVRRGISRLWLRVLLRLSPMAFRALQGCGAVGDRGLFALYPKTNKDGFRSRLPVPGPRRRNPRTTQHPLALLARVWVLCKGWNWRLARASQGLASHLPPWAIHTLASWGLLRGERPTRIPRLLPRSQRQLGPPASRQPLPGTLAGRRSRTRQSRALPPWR
To be noted: at 1 µM.

Assay [7] has as its target T3, Serine/threonine-protein kinase TAO2 (Homo sapiens). To be noted: at 10 µM.
Assay [8] deals with T4, Serine/threonine-protein kinase TAO3 (Homo sapiens) (UniProt Q9H2K8).
T4 sequence (whole entry): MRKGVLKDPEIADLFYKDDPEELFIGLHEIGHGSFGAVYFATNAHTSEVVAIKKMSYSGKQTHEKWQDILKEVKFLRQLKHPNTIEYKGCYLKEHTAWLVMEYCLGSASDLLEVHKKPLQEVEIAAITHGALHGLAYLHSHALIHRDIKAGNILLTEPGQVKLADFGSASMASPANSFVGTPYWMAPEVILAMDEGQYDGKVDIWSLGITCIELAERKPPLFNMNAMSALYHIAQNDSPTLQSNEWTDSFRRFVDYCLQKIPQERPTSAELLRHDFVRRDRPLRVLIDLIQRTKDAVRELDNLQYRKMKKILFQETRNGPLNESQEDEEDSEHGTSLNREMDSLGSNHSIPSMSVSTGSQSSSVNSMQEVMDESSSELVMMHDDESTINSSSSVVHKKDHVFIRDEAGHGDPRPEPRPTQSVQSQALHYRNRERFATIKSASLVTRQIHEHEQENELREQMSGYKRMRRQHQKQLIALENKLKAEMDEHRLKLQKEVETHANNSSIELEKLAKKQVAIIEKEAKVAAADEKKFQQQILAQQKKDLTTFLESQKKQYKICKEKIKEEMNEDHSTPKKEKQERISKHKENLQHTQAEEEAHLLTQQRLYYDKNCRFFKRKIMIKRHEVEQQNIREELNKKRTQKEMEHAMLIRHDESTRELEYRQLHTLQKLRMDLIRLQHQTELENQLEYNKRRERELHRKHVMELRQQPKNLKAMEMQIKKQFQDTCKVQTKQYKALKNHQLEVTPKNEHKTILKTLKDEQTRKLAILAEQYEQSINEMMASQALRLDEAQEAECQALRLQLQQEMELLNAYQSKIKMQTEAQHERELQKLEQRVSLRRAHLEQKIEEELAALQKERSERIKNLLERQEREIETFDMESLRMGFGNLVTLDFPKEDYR
To be noted: at 1 µM.

Assay [9] has as its target T4, Serine/threonine-protein kinase TAO3 (Homo sapiens). The note with it: at 10 µM.
For assay [10], the target named is T5, Serine/threonine-protein kinase TBK1 (Homo sapiens) (UniProt Q9UHD2).
T5 sequence (whole entry): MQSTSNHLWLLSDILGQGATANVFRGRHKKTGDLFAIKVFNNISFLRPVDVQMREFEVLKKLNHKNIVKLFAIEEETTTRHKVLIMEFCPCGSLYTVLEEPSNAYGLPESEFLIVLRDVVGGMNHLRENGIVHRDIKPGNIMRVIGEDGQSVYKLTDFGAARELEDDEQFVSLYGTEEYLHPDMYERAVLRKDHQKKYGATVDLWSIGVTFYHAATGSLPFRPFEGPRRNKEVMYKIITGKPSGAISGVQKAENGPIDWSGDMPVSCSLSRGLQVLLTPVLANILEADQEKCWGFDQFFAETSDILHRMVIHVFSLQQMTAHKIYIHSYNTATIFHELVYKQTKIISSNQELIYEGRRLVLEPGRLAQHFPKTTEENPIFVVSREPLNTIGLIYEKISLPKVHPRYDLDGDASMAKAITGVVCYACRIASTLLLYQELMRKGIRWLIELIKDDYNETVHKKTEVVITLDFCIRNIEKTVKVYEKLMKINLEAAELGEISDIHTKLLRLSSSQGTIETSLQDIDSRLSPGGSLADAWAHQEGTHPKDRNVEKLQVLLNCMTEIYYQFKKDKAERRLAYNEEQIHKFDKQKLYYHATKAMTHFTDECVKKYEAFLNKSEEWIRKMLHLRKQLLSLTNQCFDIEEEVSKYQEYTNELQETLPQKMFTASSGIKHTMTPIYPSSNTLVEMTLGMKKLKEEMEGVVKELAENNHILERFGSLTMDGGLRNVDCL
The note with it: at 1 µM.

For the compound `Oc1ccc(-c2nc(-c3ccc(F)cc3)c(-c3ccncc3)[nH]2)cc1`, the residual activity in [1] is 100%; in [2], 104%; in assay [3], 101%; in assay [4] it was 102%; in [5], 69%; in [6], 106%. The residual activity stood at 68% in assay [7], 111% in assay [8], 84% in [9] and 110% in assay [10].
